Assay outcomes (PubChem BioAssay)
FBW7 activator: FBW7 E3 ligase activators, primary screen, biochemical, AlphaScreen, human; F-box/WD repeat-containing protein 7 (Homo sapiens), Q969H0; AlphaScreen FBW7–phospho-cyclin E peptide binding, activator screen; normalized activity (activation), % at 26.1 µM; 650,000 compounds, 0.13% hits; AID 1259310, 2017; in the data active = normalized activity above about 1.9%;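 note: purified mutant Fbw7 with reduced substrate affinity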
TEAD-YAP block: TEAD-YAP interaction inhibition, primary screen, TEAD-YAP interaction inhibitor project, luminescence, HEK-TIYL cells; TEAD-Gal4/YAP UAS-luciferase luminescence; inhibition, % at 9.12 µM; 640,000 compounds, 1.4% hits; AID 1259422, 2018; in the data active = inhibition above about 32%
MITF primary: MITF inhibitors, primary screen, biochemical, AlphaScreen, human; Microphthalmia-associated transcription factor (Homo sapiens), O75030; AlphaScreen MITF homodimerization, bead proximity signal; inhibition, % at 2.6 µM; 650,000 compounds, 0.91% hits; AID 1259374, 2018; in the data active = inhibition above about 50%
GPR151 ag: activators of human GPR151, primary screen, cell-based, PathHunter beta-arrestin, luminescence; PathHunter beta-arrestin GPR151 cells; activation, % at 11.2 µM; 650,000 compounds, 1% hits; in the data active = activation above about 4.9%
GPR151 confirm: GPR151 activators, triplicate retest, confirmation, cell-based, PathHunter beta-arrestin, luminescence; shares compounds with GPR151 ag; GPR151 PathHunter beta-arrestin cells, 90 min; % of EA-reagent control over plate median; activation, % at 11.2 µM; 6,700 tested, under 10 active; AID 1508609, 2020;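 active = mean percent activation across replicates above the confirmation screen cutoff of 4.91%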
GPR119 ag: GPR119 activators in beta-arrestin cells, counter-screen for GPR151 activator project, cell-based, PathHunter beta-arrestin, luminescence, triplicate; shares compounds with GPR151 ag; 6,700 compounds, 0.3% hits; activation, % at 11.2 µM; 90 min; 0 = compound-well median, 100 = enzyme-acceptor control;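 active = mean percent activation in the counterscreen above 29.09%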;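 note: counterscreen on off-target GPR119 to flag nonselective hits from the GPR151 activator screen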
Target sequence (Q8TDV5 whole entry, looked up): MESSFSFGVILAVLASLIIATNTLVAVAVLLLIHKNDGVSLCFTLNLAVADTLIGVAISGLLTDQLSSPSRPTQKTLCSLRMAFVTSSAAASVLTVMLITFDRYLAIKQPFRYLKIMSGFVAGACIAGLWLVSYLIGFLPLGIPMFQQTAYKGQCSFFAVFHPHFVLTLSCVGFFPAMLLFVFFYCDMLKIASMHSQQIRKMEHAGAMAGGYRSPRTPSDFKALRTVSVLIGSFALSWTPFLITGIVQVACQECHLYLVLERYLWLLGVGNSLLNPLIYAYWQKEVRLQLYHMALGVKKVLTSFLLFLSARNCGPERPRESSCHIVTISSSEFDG
Numbers stand for hits; - = inactive; . = no result shown; ! = not confirmed by another sample. Hits are enriched below; roughly 3.4% of the tested compounds scored in any of these assays.

SMILES | FBW7 activator | TEAD-YAP block | MITF primary | GPR151 ag | GPR151 confirm | GPR119 ag
COC(=O)c1c(NC(=S)N2CCN(S(C)(=O)=O)CC2)sc2c1CCCCCC2 | - | - | - | 6.7 | - | -
Cc1cncc2c(S(=O)(=O)N3CCCN(C(=O)CN)C[C@@H]3C)cccc12 | - | - | - | - | . | .
O=[N+]([O-])c1ccc(N2CCN(c3ncnc4c3c(-c3ccccc3)cn4-c3ccc(Br)cc3)CC2)cc1 | - | - | - | 5.0 | - | -
COc1cc2cc(C)c(SCC(=O)Nc3nccs3)nc2cc1OC | - | - | - | - | . | .
CCN1C(C(=O)c2ccccc2)=C(Nc2c(C)n(C)n(-c3ccccc3)c2=O)c2ccccc2S1(=O)=O | - | - | - | - | . | .
Cc1cccc2sc(NC(=O)/C=C\C(=O)O)nc12 | - | - | - | 6.8 | - | -
OC(COc1ccccc1CNCCN1CCOCC1)CN1CCc2ccccc2C1 (stereo not given) | - | - | - | - | . | .
CC(C)CCN(Cc1cc([N+](=O)[O-])cc2c1OCOC2)S(=O)(=O)c1ccccc1F | - | - | - | - | . | .
COc1ccc(Cn2nnnc2CN(CCO)Cc2cc3c(C)cc(C)cc3[nH]c2=O)cc1 | - | - | - | - | . | .
C=CCC1C=CCC(CC=C)N1C(=O)c1ccccc1[N+](=O)[O-] (stereo not given) | - | - | - | 9.2 | - | -
COC(=O)C1=C(C)NC(=S)NC1c1ccc(C(C)C)cc1 (stereo not given) | - | - | - | - | . | .
CCOCCn1ccc2c(OCC(=O)NCCOC)cccc2c1=O | - | - | - | 14 | - | -
C/C=C/COC(=O)C1=C(C)NC(=O)NC1c1ccc(N(CC)CC)cc1 (stereo not given) | - | - | - | - | . | .
CC[C@@H](C(=O)[C@@H](C)[C@@H](O)[C@H](C)[C@@H]1O[C@@H]([C@@H](CC)C(=O)O)CC[C@@H]1C)[C@H]1O[C@]2(C=C[C@@H](O)[C@]3(CC[C@@](C)([C@H]4CC[C@](O)(CC)[C@H](C)O4)O3)O2)[C@H](C)C[C@@H]1C | - | 78! | - | 11! | - | -
CCOC(=O)c1c(N)sc(CC)c1-c1ccccc1 | - | - | - | - | . | .
CCOc1ccc(NC(=O)COc2ccccc2Br)cc1 | - | - | - | 5.0 | - | -
N=C1/C(=C/c2ccc(-c3ccc(F)cc3)o2)C(=O)N=C2SC(C3CCCCC3)=NN12 | - | - | - | - | . | .
O=C(Nc1ccc(Cc2ccncc2)cc1)c1cncc(Br)c1 | - | - | - | - | . | .
O=c1c2c3c(sc2ncn1/N=C/c1ccc(O)c(O)c1O)CCCC3 | - | - | 58 | 5.4 | - | -
COc1ccc(C(=O)NCc2nnc(SCC(=O)c3ccccc3)n2C)cc1 | - | - | - | 6.5 | - | -
C=CCc1cc(OC)ccc1OCCCNCCN | - | - | - | - | . | .
COC(=O)c1ccc(NC(=O)C2CC(=O)N(Cc3ccc4c(c3)OCO4)C(=Nc3cccc(C(F)(F)F)c3)S2)cc1 (stereo not given) | - | - | - | 6.4 | - | -
NC(N)=NC(N)=Nc1cccc(Cl)c1 | - | - | - | 10! | - | -
COc1ccc(Cl)cc1C(=O)Nc1c2c(nn1-c1ccc(C)cc1C)CS(=O)(=O)C2 | - | - | - | 5.3 | - | -
N/C(=N\OC(=O)CCCN1C(=O)c2ccccc2C1=O)c1ccccn1 | - | - | - | 5.3 | - | -
SMILES | FBW7 activator | TEAD-YAP block | MITF primary | GPR151 ag | GPR151 confirm | GPR119 ag
C=CCn1cnc2c(nnn2-c2cc(C)cc(C)c2)c1=O | - | - | - | 9.4 | - | -
CC(C)N=C(N)CCn1cnc2c1c(=O)n(C)c(=O)n2C | - | - | - | - | . | .
O=C(O)c1ccc(/C=C2/NC(=O)N(c3ccc(Cl)cc3)C2=O)cc1 | - | - | - | - | . | .
COc1ccc(N2C(=O)C3CCCN3C2c2ccccc2OC)cc1 (stereo not given) | - | - | - | 6.1 | - | -
O=C(Cn1ncc2c(Cl)cccc21)NCc1cccc(Br)c1 | - | - | - | 6.5 | - | -
N#Cc1ccc(/C=N/NC(=O)c2ccccc2O)cc1 | - | - | - | - | . | .
COc1ccc2c(c1)CC(C(=O)Nc1ccc(-c3ccnc(N)n3)cc1)CO2 (stereo not given) | 13.9 | - | - | 5.2 | - | -
O=C(CN1C(=O)/C(=C\c2ccccc2)Oc2ccccc21)NC1CCCCC1 | - | - | - | - | . | .
O=c1/c(=C\c2ccccc2)sc2nc3ccccc3n12 | - | - | - | - | . | .
O=C(Nc1nc(-c2cc3ccccc3o2)cs1)c1cc2ccccc2oc1=O | - | - | - | 21 | - | -
CCCCNC(=O)/C(=C/c1ccc(OC)cc1)NC(=O)/C=C/c1ccccc1 | - | - | - | - | . | .
CC1Cc2ccccc2N1S(=O)(=O)c1ccc2c(c1)n(C)c(=O)c(=O)n2C (stereo not given) | - | - | - | - | . | .
CN1C(=O)CCC12CCN(Cc1c[nH]c3ccccc13)CC2 | - | - | - | 8.1 | - | -
CC(=O)N(C)c1nnc(-c2ccccn2)s1 | - | - | - | 7.8 | - | -
COc1ccc(C(O)CN2C3=NCCCN3c3ccccc32)cc1 (stereo not given) | - | - | - | 5.1 | - | -
CC(C)c1nnc(C2CCN(C(=O)Cn3c(=O)oc4ccccc43)CC2)o1 | - | - | - | 9.7 | - | -
CS(=O)(=O)N1N=C(c2ccc3nccnc3c2)CC1c1ccccc1 (stereo not given) | - | - | - | 5.0 | - | -
CCC(C)NC(=O)CCNS(=O)(=O)c1ccc2nc(-c3ccccc3)[nH]c2c1 (stereo not given) | - | - | - | 7.0 | - | -
O=C(NC1CCCCC1)c1ccc2nc3[nH]c4ccccc4c3nc2c1 | - | - | - | - | . | .
COc1ccc(/C=C(/NC(=O)c2ccc(C)cc2)C(=O)O)c(OC)c1 | - | - | - | 5.3 | - | -
COc1ccc(NC(=O)C2C(=S)NC(N)=C(C#N)C2c2ccc(Cl)cc2)cc1 (stereo not given) | - | - | - | - | . | .
CC(C)c1cc(=O)[nH]c(-n2nc(-c3ccco3)cc2NC(=O)Cc2ccc(F)cc2)n1 | - | - | - | - | . | .
COc1cc(C(=O)/C(=C/c2ccc(C)cc2)c2nc3ccccc3o2)cc(OC)c1OC | - | - | - | - | . | .
O=C(CN1C(=O)C2CCCN2C(=O)c2ccccc21)Nc1ccc(F)cc1 (stereo not given) | - | - | - | - | . | .
CCCS(=O)(=O)c1c(S(=O)(=O)CCC)c2ccc(C(C)=O)cn2c1C(=O)c1ccc(OC)cc1 | - | - | - | 6.1 | - | -
O=C(CCC(=O)Nc1ccccc1Cl)NNC(=S)NCc1ccccc1 | - | - | - | - | . | .
COc1ccccc1/C=N/NC(=O)c1[nH]c(C)c(C(=O)N/N=C/c2ccccc2OC)c1C | - | - | - | - | . | .
O=C(COc1ccccc1Br)NN=C1CCCCC1 | - | - | - | 9.7 | - | -
